This passage reports inhibition results from PubChem BioAssay AID2732 (Emory University Molecular Libraries Screening Center, 2010).

Screen size: about 220,000 compounds; about 8,200 (3.7%) were called active. The full list was thinned out, with actives kept by preference. A number with no mark means an inactive call.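 The calls were made as follows: active = compounds that reduced the stress-induced luciferase reporter signal by more than about 70% of percent inhibition (limit read from the data); inactive = the rest.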

A short description of the experiment: inhibitors of CHOP promoter induction, primary screen, cell-based, unfolded protein response, luciferase reporter (AID 2732).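 Also: 0% = tunicamycin plus vehicle and 100% = wells without tunicamycin.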 The settings on record: CHO-K1 CHOP-promoter luciferase, tunicamycin-induced, 15-18 h; at 10 µM; active compounds read high. On the technique in general: In a reporter assay the amount or activity of a reporter protein is the signal.
A word on the inhibition: it is the change of the read-out against control, counted positive when it falls. With `CCCCOC(=O)c1[nH]c(C)c(C(=O)OC)c1C`, the inhibition was -2.34%. In the case of `CCOC(=O)c1ccn(-c2nc(-c3ccco3)cc(C(F)(F)F)n2)n1`, the inhibition is 7.61%.

As to `CCOC(=O)C(=CNNc1ccsc1C(=O)OC)C(=O)OCC`, the inhibition is 8.45%. For the compound `CNC(=O)c1cccc2nc3ccccc3nc12`, the inhibition was -2.58%.

As to `OC(COc1ccc2c(c1)CCC2)CN1CCN(c2cccc(Cl)c2)CC1` (stereo unspecified), the inhibition is 44.8%. Then `CCOn1c(SC(C)C)nc2ccccc2c1=O`, with -9.05%.

Regarding `Cc1c(C#N)c(NC(=O)c2ccccc2)n(Cc2ccccc2)c1C`, the inhibition was -4.55%. In the case of `COCCn1nnnc1C(c1ccccc1Cl)N1CCN(c2ccccc2OC)CC1` (stereo unspecified) it was 81.6% (active).

Turning to `Cc1cccc2c1-c1sc(C(=O)NCCCN3CCc4ccccc4C3)cc1CO2`, the inhibition is 35.6%. As for `Oc1ccc(/C=N/Nc2nc(-c3ccccc3F)nc3ccccc23)c(O)c1`, the inhibition was 57.6%. Then `CCn1nc(C)c(NC(=O)/C=C/c2ccc(OC)c(COc3ccc(Br)cc3)c2)c1C`, with 86.6% (active); and `COC(=O)N(NC(=O)C(O)(C(C)C)C(C)C)c1ccccc1`, with 16%; and `Fc1c(F)c(C(F)(F)F)c(F)c(F)c1N1CCN(c2ccc3nnc(C(F)(F)F)n3n2)CC1`, with 72.7% (active). Then `CCc1nc2sc(C(=O)O)c(N)c2c2c1CCCC2`, with 3.45%; and `Cc1ccc(S(=O)(=O)N2CCN(S(=O)(=O)N3CCOCC3)CC2)cc1`, with -15%; and `COc1cc(NC(=O)c2cncc(-c3ccc(C#N)cc3)c2)cc(C(=O)Nc2cccc(C(F)(F)F)c2)c1`, with 22.1%.

For `COc1ccc(-c2nc(CS(=O)CC(=O)NCc3ccccn3)c(C)o2)cc1` (stereo unspecified), the inhibition is 7.53%. `CCN(CC)S(=O)(=O)c1ccc2nc(CSc3nnnn3-c3ccc(O)cc3)[nH]c2c1`: the inhibition is 29.3%. In the case of `O=C(CC12CC3CC(CC(C3)C1)C2)Nc1ccc2c(c1)COC2=O` it was 69.7%; in that of `CCN(C(=O)COC(=O)c1ccc(COc2ccc3c(C)cc(=O)oc3c2)cc1)C1CCS(=O)(=O)C1` (stereo unspecified), -17.9%.

`Cc1ccc(NNC(=O)c2c(F)cccc2Cl)cc1Cl`: the inhibition was 4.19%. Then `Cc1ccc(S(=O)(=O)N(C)C)cc1NC(=O)COC(=O)c1c(C)noc1C`, with 22.9%; and `COP1(=O)C[C@@H](O)[C@@H](O)[C@@H](COCc2ccccc2)O1` (stereo partly specified), with -7.84%; and `O=C(COC(=O)c1ccc(F)cc1)Nc1nc2ccc([N+](=O)[O-])cc2s1`, with 7.2%. Regarding `Cc1c(-c2ccccc2)n[nH]c1C(=O)N=Nc1c(O)[nH]c2ccccc12`, the inhibition is 106% (active).

`O=C(O)C1CC=CCC1C(=O)Nc1ccccc1C(=O)N1CCN(c2ccccc2)CC1` (stereo unspecified): the inhibition was 12.7%. As to `CCOC(=O)C1=C(CN2CCc3ccccc32)NC(=O)NC1c1cccc([N+](=O)[O-])c1` (stereo unspecified), the inhibition was 60.9%. Then `COc1ccc(-c2cc(C(F)(F)F)nc(SCC(=O)Nc3ccc4c(c3)OCO4)n2)cc1OC`, with 22.4%; and `O=C(NCCc1ccccc1)Oc1ccc(Cl)cc1`, with -12.7%; and `COc1ccccc1N(C)S(=O)(=O)c1ccc(C(=O)NC2CCCCCC2)cc1`, with 19.2%.

With `CCOC(=O)Cn1c(N)c(C(=O)OC)sc1=S`, the inhibition was 25.2%.

Consider `Cc1onc(-c2c(Cl)cccc2Cl)c1C(=O)NNC(=O)c1c(-c2c(Cl)cccc2Cl)noc1C`, for which the inhibition was -2.75%.

Consider `CC1CCN(CCC(=O)Nc2ccccc2)CC1`, for which the inhibition was -9.3%. Then `O=c1oc(-c2ccccc2NS(=O)(=O)c2ccc(Cl)cc2)nc2ccccc12`, with 21%; and `Cc1ccc(-c2nc3ccccc3[nH]c2=O)cc1`, with -30.2%; and `CSCC[C@H](NC(=O)CCCn1nnc2ccccc2c1=O)C(=O)O`, with 4.06%. In the case of `Cc1cccc(N(C)C(=O)c2cc3c(=O)[nH]c4ccc(C)cc4c3s2)c1` it was 80.4% (active).

With `CNC(=O)c1ccsc1NC(=O)c1ccc(S(=O)(=O)N2CCc3ccccc32)cc1`, the inhibition is 37.3%. Then `Cc1cccc(OCc2nnc(SCn3nnc4ccccc4c3=O)o2)c1`, with 55.9%; and `c1ccc(-c2noc(-c3cccs3)n2)nc1`, with 22.5%; and `C1=C(CCNc2ncnc3c2cnn3-c2ccccc2)CCCC1`, with 88% (active).

For the compound `OCC1(Cc2ccccc2C(F)(F)F)CCN(Cc2ccncc2)CC1`, the inhibition was 1.13%.

With `CCOC(=O)NNc1cc(C(F)(F)F)ccn1`, the inhibition was -10.6%. For `CCOC(=O)C1=C(c2ccc(OC)cc2)C(=O)c2ccccc2C1=O`, the inhibition is 102% (active). Then `O=C(Nc1ccnc(-c2ccncc2)n1)c1cccs1`, with 10.6%; and `COc1ccc2nc(Nc3nc4ccc(NC(C)=O)cc4s3)sc2c1`, with -58.2%; and `O=C(Nc1ccccc1N1CCCCC1)c1ccc2nccnc2c1`, with 79% (active). In the case of `C/C(=N\Nc1cccc(C(=O)O)c1)c1ccc2c(c1)Nc1ccccc1S2` it was -2.01%; in that of `O=C(/C=C/c1ccc(Cl)c([N+](=O)[O-])c1)c1ccc(O)cc1`, -208%; in that of `Fc1cccc2ncnc(OCc3ccccc3)c12`, -2.5%. Then `CS(=O)(=O)c1ccc2nnn(OCC(=O)Nc3cccc(C#N)c3)c2c1`, with 7.09%.

As for `CCCc1nc(-c2ccccc2O)n(-c2ccccc2)n1`, the inhibition was 40.5%. Regarding `C=CCSC(CC)(CC)C(N)=O`, the inhibition is 4.32%.

Regarding `C#CCOCCOCCOCCNc1nc(N2CCN(C(=O)[C@H](CCC(=O)O)n3cc(C(N)CO)nn3)CC2)nc(N2CCN(C(=O)[C@H](CCCCN)n3cc(C(N)CC(C)C)nn3)CC2)n1` (stereo partly specified), the inhibition was -22.6%.

On to `O=S(=O)(c1ccccc1)N1CN(Cc2ccc(F)cc2)c2nc3ccccc3nc21`, for which the inhibition was 3.85%. Take `CCc1c(C)sc(NC(=O)c2ccc(Br)o2)c1C(=O)OC`: the inhibition is 88.9% (active). Regarding `CCOC(=O)c1sc2nc(SC)nc(-c3ccccc3)c2c1N`, the inhibition is -31.5%. Then `COc1ccc(COC(=O)c2n[nH]c3ccccc23)cc1F`, with 97.2% (active); and `OC(CNCc1ccc2c(c1)OCO2)COc1ccccc1` (stereo unspecified), with -20.3%; and `O=C1/C(=C/c2cccs2)SC(=S)N1C1CCS(=O)(=O)C1` (stereo unspecified), with 8.4%.

As for `Cc1nc(C)c2c(c1C(F)(F)F)-c1ccccc1C2(F)F`, the inhibition was 84.7% (active).
